Reference: PubChem BioAssay (Tox21)
A number with no mark means an inactive call. Records with an inconclusive call do not appear. Entries that show only a call come without a potency. The source made the active and inactive calls. Unless noted, the call rests on the fitted dose curve; in most records, active means well fitted curve in the direction sought with a large enough effect in the repeat runs; inconclusive means weak or mixed curves; inactive means no such curve, though single readings can be large; an effect the other way counts as inactive or inconclusive.

Key:
[1] = qHTS assay to identify small molecule antagonists of the TGF-beta/Smad signaling pathway - cell viability counter screen (AID 1346824); further: nearly all actives have a fitted effect of over 50% in size
In short: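 SBE-bla HEK 293T cells, incubated overnight, then compound plus 0.25 ng/mL TGF-beta1 (stock added) for 5 hr at 37 C. Viability was read in the same wells by CellTiter-Glo luminescence after 30 min at room temperature.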

[2] = qHTS assay to identify small molecule agonists of the TGF-beta/Smad signaling pathway - cell viability counter screen (AID 1346829); further: top concentration of the series differs between compounds; nearly all actives have a fitted effect of over 45% in size
In short: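 Cytotoxicity counter screen: CellTiter-Glo luminescence (30 min, room temperature) measured in the SBE-bla HEK 293T reporter wells after 5 hr compound treatment at 37 C and the 2 hr substrate step.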

[3] = qHTS assay to identify small molecule agonists of the TGF-beta/Smad signaling pathway (AID 1346859; active means well fitted activation curve with a large enough effect in the signal ratio in the repeat runs, not every such curve was filed as active; the % refers to the signal ratio; further: series mostly up to about 77 µM)
In short: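 Beta-lactamase reporter activity downstream of Smad binding elements was measured in stably transfected HEK 293T cells; compounds were incubated for 5 hr, substrate for 2 hr at room temperature.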

[4] = Human pregnane X receptor (PXR) small molecule agonists, qHTS cell viability counter screen (AID 1346977); further: nearly all actives have a fitted effect of over 50% in size
In short: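 After a 5hr pre-incubation, PXR-Luc HepG2 cells received compounds plus positive control in DMSO and were kept 24hr at 37C. Cell viability was quantified by fluorescence from CellTiter-Fluor added for the final hour.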

[5] = Caspase-3/7 induction in HepG2 cells by small molecules, qHTS assay (AID 1346978); further: nearly all actives have a fitted effect of over 15% in size
In short: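 Wild-type HepG2 cells, 2,000/well, settled 5 hr at 37 C and 5% CO2, then compound-treated for 17 hr; caspase-3/7 activity read by luminescent Caspase-Glo 3/7 after 30 min at room temperature.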

[6] = Caspase-3/7 induction in CHO-K1 cells by small molecules, qHTS cell viability counter screen (AID 1346979); further: nearly all actives have a fitted effect of over 35% in size
In short: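 Multiplexed with Caspase-Glo 3/7 in CHO-K1 cells, this counter screen added CellTiter-Fluor after 16hr of compound exposure and recorded fluorescence 1hr later.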

[7] = Caspase-3/7 induction in CHO-K1 cells by small molecules, qHTS assay (AID 1346980); further: nearly all actives have a fitted effect of over 15% in size
In short: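 Wild-type CHO-K1 cells exposed to compounds for 17hr at 37 C, 5% CO2. Caspase-3/7 activity then measured by Caspase-Glo 3/7 luminescence after 30min at room temperature.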

[8] = Caspase-3/7 induction in HepG2 cells by small molecules, qHTS cell viability counter screen (AID 1346981); further: series mostly up to about 92 µM; nearly all actives have a fitted effect of over 30% in size
In short: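 Fluorescence read-out of live-cell protease activity (CellTiter-Fluor) after 1 hr with reagent. This was measured in the same wells as the caspase-3/7 luminescence, on HepG2 cells exposed to DMSO-dissolved compounds for 16 hr at 37 C.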

[9] = target: Nuclear receptor subfamily 1 group I member 2 (Homo sapiens) (UniProt O75469); assay: Human pregnane X receptor (PXR) small molecule agonists, qHTS assay (AID 1346982); further: nearly all actives have a fitted effect of over 35% in size
Chain of Nuclear receptor subfamily 1 group I member 2 (Homo sapiens) (O75469 whole entry, looked up): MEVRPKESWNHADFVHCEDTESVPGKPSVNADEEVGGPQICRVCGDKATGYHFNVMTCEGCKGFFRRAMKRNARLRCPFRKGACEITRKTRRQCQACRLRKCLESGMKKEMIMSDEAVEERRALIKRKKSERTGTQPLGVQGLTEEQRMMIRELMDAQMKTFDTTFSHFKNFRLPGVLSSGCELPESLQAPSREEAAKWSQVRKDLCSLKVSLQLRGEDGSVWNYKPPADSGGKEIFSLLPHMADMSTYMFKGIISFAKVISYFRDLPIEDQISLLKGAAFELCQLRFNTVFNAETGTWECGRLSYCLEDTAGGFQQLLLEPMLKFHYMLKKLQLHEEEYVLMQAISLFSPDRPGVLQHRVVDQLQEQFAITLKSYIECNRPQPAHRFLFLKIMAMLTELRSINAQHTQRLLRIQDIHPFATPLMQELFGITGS
In short: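 HepG2 PXR-Luc reporter line, 5% charcoal-stripped FBS; 5 hr pre-incubation, compound (DMSO) 24 hr at 37 C/5% CO2; ONE-Glo 30 min RT; luminescence read-out.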

[10] = target: Cytochrome P450 2D6 (Homo sapiens) (UniProt P10635); assay: Cytochrome P450 Family 2 Subfamily D Member 6 (CYP2D6) small molecule antagonists: luciferase reporter qHTS assay (AID 1671196); further: nearly all actives have a fitted effect of over 50% in size; further: potency means the concentration at half of the fitted maximal effect
Chain of Cytochrome P450 2D6 (Homo sapiens) (P10635 whole entry, looked up): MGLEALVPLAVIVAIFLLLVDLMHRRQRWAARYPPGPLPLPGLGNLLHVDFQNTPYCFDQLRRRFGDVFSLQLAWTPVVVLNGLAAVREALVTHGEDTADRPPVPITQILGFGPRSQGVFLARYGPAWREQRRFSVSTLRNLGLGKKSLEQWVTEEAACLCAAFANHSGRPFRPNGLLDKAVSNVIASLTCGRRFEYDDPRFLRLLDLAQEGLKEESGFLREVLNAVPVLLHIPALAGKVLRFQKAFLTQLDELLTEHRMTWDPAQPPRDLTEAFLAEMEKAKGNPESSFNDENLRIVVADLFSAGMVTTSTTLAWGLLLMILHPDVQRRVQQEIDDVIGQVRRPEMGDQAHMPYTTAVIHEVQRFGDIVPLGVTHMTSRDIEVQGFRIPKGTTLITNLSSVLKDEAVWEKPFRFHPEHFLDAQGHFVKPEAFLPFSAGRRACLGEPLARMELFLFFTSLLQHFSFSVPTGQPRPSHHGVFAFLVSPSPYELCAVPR
In short: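 Luminogenic proluciferin substrate, CYP2D6 enzyme; 10 min RT preincubation with compound, NADPH regeneration system added, 1 h RT. Stop/detection reagent, 20 min RT, luminescence read (RLU). Signal proportional to CYP activity.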

[11] = target: Cytochrome P450 2C19 (Homo sapiens) (UniProt P33261); assay: Cytochrome P450 Family 2 Subfamily C Member 19 (CYP2C19) small molecule antagonists: luciferase reporter qHTS assay (AID 1671197); further: nearly all actives have a fitted effect of over 65% in size; further: potency means the concentration at half of the fitted maximal effect
Chain of Cytochrome P450 2C19 (Homo sapiens) (P33261 whole entry, looked up): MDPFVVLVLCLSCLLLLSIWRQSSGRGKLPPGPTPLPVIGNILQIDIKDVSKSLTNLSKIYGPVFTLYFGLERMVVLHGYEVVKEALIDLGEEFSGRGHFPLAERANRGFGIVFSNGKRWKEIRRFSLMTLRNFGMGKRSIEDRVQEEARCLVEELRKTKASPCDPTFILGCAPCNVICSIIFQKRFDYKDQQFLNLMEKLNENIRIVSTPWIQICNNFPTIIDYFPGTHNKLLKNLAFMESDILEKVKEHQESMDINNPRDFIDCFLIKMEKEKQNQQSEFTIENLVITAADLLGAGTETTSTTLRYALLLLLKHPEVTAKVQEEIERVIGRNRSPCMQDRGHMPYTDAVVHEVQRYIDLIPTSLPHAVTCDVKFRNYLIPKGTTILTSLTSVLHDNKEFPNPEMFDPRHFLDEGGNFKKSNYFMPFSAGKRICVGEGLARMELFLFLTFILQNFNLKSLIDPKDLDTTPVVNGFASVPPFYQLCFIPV
In short: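 Luminescent readout of CYP2C19 activity: luciferin product detected 20 min after adding detection reagent. Before that, compound and enzyme-substrate mix preincubated 10 min at room temperature; NADPH-regenerating system started a 1 h, 37C reaction. Ketoconazole as positive control.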

[12] = target: Cytochrome P450 2C9 (Homo sapiens) (UniProt P11712); assay: Cytochrome P450 Family 2 Subfamily C Member 9 (CYP2C9) small molecule antagonists: luciferase reporter qHTS assay (AID 1671198); further: nearly all actives have a fitted effect of over 50% in size; further: potency means the concentration at half of the fitted maximal effect
Chain of Cytochrome P450 2C9 (Homo sapiens) (P11712 whole entry, looked up): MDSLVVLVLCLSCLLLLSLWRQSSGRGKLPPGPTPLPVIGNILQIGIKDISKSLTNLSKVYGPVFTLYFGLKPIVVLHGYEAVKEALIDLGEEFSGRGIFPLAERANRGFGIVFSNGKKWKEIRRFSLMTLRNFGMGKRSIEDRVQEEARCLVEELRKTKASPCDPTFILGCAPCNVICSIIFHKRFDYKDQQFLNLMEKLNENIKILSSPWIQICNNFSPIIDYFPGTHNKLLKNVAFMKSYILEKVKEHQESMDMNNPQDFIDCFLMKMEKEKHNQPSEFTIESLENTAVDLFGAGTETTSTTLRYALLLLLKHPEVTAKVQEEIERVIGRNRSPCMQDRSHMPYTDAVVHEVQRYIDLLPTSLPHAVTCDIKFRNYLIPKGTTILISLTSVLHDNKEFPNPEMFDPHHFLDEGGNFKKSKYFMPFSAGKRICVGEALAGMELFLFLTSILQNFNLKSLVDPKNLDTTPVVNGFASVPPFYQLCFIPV
In short: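 P450-Glo proluciferin substrate with CYP2C9 enzyme; 10 min RT preincubation, then NADPH regeneration 1 h at 37C; luciferin detection reagent 20 min RT, luminescence in relative luminescence units.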

[13] = target: Voltage-gated inwardly rectifying potassium channel KCNH2 (Homo sapiens) (UniProt Q12809); assay: Human Ether-a-go-go-Related Gene (hERG) channel small molecule antagonists: fluorescence cell-based qHTS assay (AID 1671200)
Chain of Voltage-gated inwardly rectifying potassium channel KCNH2 (Homo sapiens) (Q12809 whole entry, looked up): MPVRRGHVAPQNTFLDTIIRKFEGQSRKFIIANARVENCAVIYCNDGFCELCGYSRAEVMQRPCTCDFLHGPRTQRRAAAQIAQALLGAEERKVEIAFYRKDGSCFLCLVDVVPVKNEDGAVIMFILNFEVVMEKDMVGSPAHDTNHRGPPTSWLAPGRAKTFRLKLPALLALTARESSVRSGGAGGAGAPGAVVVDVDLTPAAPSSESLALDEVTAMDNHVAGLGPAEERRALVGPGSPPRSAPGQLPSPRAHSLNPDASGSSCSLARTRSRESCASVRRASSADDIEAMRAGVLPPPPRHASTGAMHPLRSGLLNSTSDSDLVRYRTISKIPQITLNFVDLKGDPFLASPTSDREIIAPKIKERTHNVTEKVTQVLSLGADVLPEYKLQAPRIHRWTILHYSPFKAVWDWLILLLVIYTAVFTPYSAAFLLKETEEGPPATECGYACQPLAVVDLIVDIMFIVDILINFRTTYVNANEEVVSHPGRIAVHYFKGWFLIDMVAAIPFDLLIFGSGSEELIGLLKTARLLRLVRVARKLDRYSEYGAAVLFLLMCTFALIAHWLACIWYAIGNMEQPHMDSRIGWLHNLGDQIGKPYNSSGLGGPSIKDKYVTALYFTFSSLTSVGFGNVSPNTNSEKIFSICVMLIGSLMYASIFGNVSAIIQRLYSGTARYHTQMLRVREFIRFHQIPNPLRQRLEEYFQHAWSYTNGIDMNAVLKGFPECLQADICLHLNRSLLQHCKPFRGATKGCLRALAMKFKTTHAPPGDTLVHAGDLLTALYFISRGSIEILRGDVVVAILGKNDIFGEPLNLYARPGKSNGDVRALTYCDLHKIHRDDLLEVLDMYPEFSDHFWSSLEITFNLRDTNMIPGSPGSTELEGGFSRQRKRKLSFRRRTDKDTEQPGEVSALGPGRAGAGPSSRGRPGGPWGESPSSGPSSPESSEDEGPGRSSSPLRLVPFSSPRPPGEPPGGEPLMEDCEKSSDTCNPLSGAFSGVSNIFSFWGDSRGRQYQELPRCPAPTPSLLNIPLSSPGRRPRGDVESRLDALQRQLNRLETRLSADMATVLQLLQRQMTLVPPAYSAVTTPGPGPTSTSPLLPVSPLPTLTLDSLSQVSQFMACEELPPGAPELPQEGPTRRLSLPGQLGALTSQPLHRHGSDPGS
In short: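 Cell line hERG-U2OS; dye FluxOR II, 1 h RT dark; Tl+ stimulus; ex 480/em 540 nm, read each second for 2 min.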

[14] = target: Nuclear receptor subfamily 1 group I member 2 (Homo sapiens) (UniProt O75469); assay: CYP3A4 induction through human pregnane X receptor (PXR) by small molecules, qHTS assay (AID 1346984); further: nearly all actives have a fitted effect of over 40% in size
In short: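 HepG2-derived DPX-2 line carrying PXR plus a CYP3A4-promoter luciferase reporter; cells plated 5 hr, compound-exposed 24 hr at 37C. CYP3A4 activity probed with 3uM (final) Luciferin-IPA for 3hr, then luciferase read after One-Glo.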

[15] = target: Nuclear receptor subfamily 1 group I member 2 (Homo sapiens) (UniProt O75469); assay: Human pregnane X receptor (PXR) activation by small molecules, qHTS assay (AID 1346985); further: nearly all actives have a fitted effect of over 40% in size
In short: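 DPX-2 cells (HepG2 co-transfected with a PXR response element and a CYP3A4-promoter luciferase construct) were seeded at 2,000 per well, rested 5 hr at 37C, then exposed to DMSO-dissolved compounds for 24 hr. Activation was read as luciferase luminescence.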

[16] = target: Cytochrome P450 1A2 (Homo sapiens) (UniProt P05177); assay: Cytochrome P450 Family 1 Subfamily A Member 2 (CYP1A2) small molecule antagonists: luciferase reporter qHTS assay (AID 1671199); further: nearly all actives have a fitted effect of over 50% in size; further: potency means the concentration at half of the fitted maximal effect
Chain of Cytochrome P450 1A2 (Homo sapiens) (P05177 whole entry, looked up): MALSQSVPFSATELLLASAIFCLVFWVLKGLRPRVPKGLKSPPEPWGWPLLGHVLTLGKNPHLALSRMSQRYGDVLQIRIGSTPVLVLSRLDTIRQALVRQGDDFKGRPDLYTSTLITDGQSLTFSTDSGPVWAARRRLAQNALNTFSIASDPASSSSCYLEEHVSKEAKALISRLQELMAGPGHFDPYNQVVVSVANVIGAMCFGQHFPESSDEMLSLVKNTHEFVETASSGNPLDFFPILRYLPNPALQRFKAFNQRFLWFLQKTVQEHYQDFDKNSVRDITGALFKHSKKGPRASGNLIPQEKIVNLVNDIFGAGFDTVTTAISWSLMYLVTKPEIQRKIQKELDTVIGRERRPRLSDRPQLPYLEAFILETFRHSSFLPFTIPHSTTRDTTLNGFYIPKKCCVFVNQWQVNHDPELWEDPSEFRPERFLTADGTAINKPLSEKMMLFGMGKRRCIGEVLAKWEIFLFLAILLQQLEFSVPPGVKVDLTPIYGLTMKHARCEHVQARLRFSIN
In short: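 Luminescence readout (relative luminescence units) after luciferin detection reagent, 20 min RT. Preceded by 1 h room-temperature CYP1A2 reaction with NADPH regeneration solution following 10 min compound preincubation with enzyme and proluciferin substrate. Furafylline positive control.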

[17] = target: Cytochrome P450 3A4 (Homo sapiens) (UniProt P08684); assay: Cytochrome P450 Family 3 Subfamily A Member 4 (CYP3A4) small molecule antagonists: luciferase reporter qHTS assay (AID 1671201)
Chain of Cytochrome P450 3A4 (Homo sapiens) (P08684 whole entry, looked up): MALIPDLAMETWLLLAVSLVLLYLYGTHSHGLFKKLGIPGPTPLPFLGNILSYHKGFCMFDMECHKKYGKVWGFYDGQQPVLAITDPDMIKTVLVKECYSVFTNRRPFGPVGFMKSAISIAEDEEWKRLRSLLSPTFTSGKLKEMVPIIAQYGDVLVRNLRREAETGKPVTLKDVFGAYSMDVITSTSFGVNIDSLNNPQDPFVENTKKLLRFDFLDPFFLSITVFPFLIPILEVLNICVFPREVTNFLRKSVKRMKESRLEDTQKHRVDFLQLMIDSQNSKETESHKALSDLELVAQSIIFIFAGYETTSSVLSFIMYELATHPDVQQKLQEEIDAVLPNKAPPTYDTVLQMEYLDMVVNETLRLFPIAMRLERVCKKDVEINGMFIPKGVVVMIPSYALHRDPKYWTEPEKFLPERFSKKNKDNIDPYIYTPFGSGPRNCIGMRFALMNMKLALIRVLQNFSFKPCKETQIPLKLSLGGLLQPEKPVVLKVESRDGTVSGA
In short: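 Room-temperature assay throughout: 10 min compound–enzyme/substrate preincubation, 1 h reaction after NADPH regeneration solution, 20 min detection. Luciferin formed from proluciferin substrate is quantified by luminescence.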

[18] = target: Thyrotropin-releasing hormone receptor (Homo sapiens) (UniProt P34981); assay: qHTS assay to identify small molecule agonists of the thyrotropin-releasing hormone receptor (TRHR) signaling pathway (AID 1346891; calls by dose curve;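 further: HEK293 cells expressing TRHR with calcium dye readout; series mostly up to about 58 µM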)
Chain of Thyrotropin-releasing hormone receptor (Homo sapiens) (P34981 whole entry, looked up): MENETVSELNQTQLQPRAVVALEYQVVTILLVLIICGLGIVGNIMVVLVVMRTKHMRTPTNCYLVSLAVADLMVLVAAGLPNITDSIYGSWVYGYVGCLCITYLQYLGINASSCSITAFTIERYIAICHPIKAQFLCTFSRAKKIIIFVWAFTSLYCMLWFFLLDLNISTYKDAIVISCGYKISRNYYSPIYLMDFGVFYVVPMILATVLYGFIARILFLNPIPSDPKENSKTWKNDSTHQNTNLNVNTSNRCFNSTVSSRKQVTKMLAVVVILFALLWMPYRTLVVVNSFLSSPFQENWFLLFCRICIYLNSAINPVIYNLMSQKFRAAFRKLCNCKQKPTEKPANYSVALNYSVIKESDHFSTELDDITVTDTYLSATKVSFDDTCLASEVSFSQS
In short: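 Overnight-plated (18 h, 37 °C, 5% CO2) TRHR-Hek293 cells; 2 h calcium dye at 37 °C; compound in DMSO; 3-min kinetic fluorescence read.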

[19] = target: Nuclear receptor subfamily 1 group I member 2 (Rattus norvegicus) (UniProt Q9R1A7); assay: Rat pregnane X receptor (rPXR) activation by small molecules, qHTS assay (AID 1346983); conditions: rPXR luciferase reporter cells, One-Glo luminescence, 24 h; active compounds read high; further: nearly all actives have a fitted effect of over 20% in size
Chain of Nuclear receptor subfamily 1 group I member 2 (Rattus norvegicus) (Q9R1A7 whole entry, looked up): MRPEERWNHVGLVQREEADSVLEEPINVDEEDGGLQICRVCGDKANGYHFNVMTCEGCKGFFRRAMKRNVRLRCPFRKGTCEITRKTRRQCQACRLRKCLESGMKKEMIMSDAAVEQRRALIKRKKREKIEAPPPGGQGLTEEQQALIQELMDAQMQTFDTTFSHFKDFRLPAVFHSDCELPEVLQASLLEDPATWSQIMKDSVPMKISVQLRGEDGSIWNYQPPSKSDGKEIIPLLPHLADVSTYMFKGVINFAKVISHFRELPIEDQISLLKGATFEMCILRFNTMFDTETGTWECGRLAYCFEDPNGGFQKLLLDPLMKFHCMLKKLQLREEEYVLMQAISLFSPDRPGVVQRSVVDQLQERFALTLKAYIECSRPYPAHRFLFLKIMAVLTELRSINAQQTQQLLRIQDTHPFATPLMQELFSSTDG
In short: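 Cell-based rPXR activation assay: rPXR cells, 2,000 per well, rested 5hr at 37 C, then exposed to compounds in DMSO for 24 hr at 37 C. Luciferase activity read by One-Glo luminescence after 30 min at room temperature.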

Row | Structure (SMILES) | outcome [1] | outcome [2] | outcome [3] | outcome [4] | outcome [5] | Potency [6] | outcome [7] | outcome [8] | Potency [9] | Potency [10] | Potency [11] | Potency [12] | Potency [13] | Potency [14] | Potency [15] | Potency [16] | Potency [17] | outcome [18] | max activation [19]
1 | CCCCCCC1(C)CCC(=O)O1 (configuration not stated) | inactive | inactive | inactive | inactive | inactive | inactive | inactive | inactive | inactive | inactive | inactive | inactive | inactive |  |  |  |  |  | 
2 | CCC(=O)c1c(O)cc(O)cc1O | inactive | inactive | inactive | inactive | inactive | inactive | inactive | inactive | inactive | 27.5 µM (active) | inactive | 13.8 µM (active) | inactive | inactive | inactive | 12.9 µM (active) |  |  | 
3 | Cc1cc(-c2ccccc2)nnc1NCCN1CCOCC1 | inactive | inactive | inactive | inactive | inactive | inactive | inactive | inactive | inactive | 8.71 µM (active) | inactive |  | inactive |  |  | inactive |  |  | 
4 | COc1ccc(CCO)cc1 | inactive | inactive | inactive | inactive | inactive | inactive | inactive | inactive | inactive | inactive | 71 µM (active) | 79.6 µM (active) | inactive |  |  | 63.3 µM (active) | inactive |  | 
5 | C=CC(=O)OCC1CCCO1 (configuration not stated) | inactive | inactive | inactive | inactive | inactive | inactive | inactive | inactive | inactive | inactive | inactive | inactive | inactive |  |  |  | inactive |  | 
6 | NCc1ccc(S(N)(=O)=O)cc1 | inactive | inactive | inactive | inactive |  | inactive | inactive |  | inactive | inactive |  |  | inactive | inactive | inactive | inactive | inactive | inactive | -0.0614%
7 | CO/N=C(/C(=O)N[C@@H]1C(=O)N2C(C(=O)[O-])=C(C[n+]3ccn4ncccc43)CS[C@H]12)c1nsc(N)n1 | inactive | inactive | inactive | inactive | inactive | inactive | inactive | inactive | inactive | inactive | inactive | inactive | inactive |  |  | 27.5 µM (active) | inactive |  | 
8 | CC1=C(C(=O)O)N2C(=O)[C@@H](NC(=O)[C@H](N)c3ccccc3)[C@H]2SC1 | inactive | inactive | inactive | inactive |  | inactive | inactive | inactive | inactive |  |  |  |  |  | inactive |  |  | inactive | -2.36%
9 | C/C=C(\C)C(C)=O | inactive | inactive | inactive | inactive |  | inactive | inactive | inactive | inactive | inactive | inactive | inactive | inactive |  |  | inactive | inactive | inactive | 
